# The list is not random: actives were taken first. Their share in the collection is about 3.7%.
# WRN inhibitor: inhibitors of human WRN helicase; Q14191; WRN helicase unwinding, fluorescent forked duplex, kinetic; Potency, µM (doses to about 114 µM), for the others: top-dose activity change, negative = inhibition, usual class: inhibitors; 360,000 tested, 0.46% active; also: potency is read from the fitted curve at half-maximal effect; % is scaled to controls: 0 for no effect and ±100 for the full control effect; nearly all actives have a fitted effect of over 55% in size
#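 WRN at 20 nM final preincubated with compound 15 min at room temperature; reaction started with 100 nM fluorophore/quencher forked duplex oligonucleotide and 2 mM ATP final. Unwinding followed kinetically by red fluorescence (ex 525, em 598 nm).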
# VDR inh: blocks the human vitamin D receptor | VDR-SRC2-3 peptide fluorescence polarization, 2 h | Potency, µM, inactives show max response, negative = inhibition, usual class: inhibitors | 400,000 tested, 0.93% active | AID 504847; also: potency is read from the fitted curve at half-maximal effect; % is scaled to controls: 0 for no effect and ±100 for the full control effect
# Target sequence (P11473 whole entry, looked up): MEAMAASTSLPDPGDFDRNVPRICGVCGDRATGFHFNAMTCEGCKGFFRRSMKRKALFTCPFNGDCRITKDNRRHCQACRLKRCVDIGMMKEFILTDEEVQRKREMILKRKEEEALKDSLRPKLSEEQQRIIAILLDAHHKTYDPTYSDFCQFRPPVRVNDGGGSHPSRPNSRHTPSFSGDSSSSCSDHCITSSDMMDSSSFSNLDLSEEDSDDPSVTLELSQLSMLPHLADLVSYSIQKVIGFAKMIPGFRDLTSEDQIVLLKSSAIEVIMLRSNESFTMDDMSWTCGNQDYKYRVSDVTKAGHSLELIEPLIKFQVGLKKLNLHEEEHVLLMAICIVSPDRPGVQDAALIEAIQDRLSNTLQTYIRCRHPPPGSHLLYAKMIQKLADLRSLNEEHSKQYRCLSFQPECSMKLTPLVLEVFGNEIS
#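 Fluorescence polarization assay of small-molecule disruption of VDR binding to coregulator peptide SRC2-3. Compounds and controls pin-transferred, then read after 2 h incubation at ambient room temperature.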
# FEN1 inhibitor: blocks human flap endonuclease 1 | Recombinant FEN1 flap cleavage, fluorescence, 15 min | Potency, µM (series often up to 114 µM), for the others: top-dose activity change, negative = inhibition, actives largely listed as inhibitors | AID 588795 | 390,000 tested, 0.35% active | P39748; also: potency is read from the fitted curve at half-maximal effect; % is scaled to controls: 0 for no effect and ±100 for the full control effect; nearly all actives have a fitted effect of over 65% in size
# Target sequence (P39748 whole entry, looked up): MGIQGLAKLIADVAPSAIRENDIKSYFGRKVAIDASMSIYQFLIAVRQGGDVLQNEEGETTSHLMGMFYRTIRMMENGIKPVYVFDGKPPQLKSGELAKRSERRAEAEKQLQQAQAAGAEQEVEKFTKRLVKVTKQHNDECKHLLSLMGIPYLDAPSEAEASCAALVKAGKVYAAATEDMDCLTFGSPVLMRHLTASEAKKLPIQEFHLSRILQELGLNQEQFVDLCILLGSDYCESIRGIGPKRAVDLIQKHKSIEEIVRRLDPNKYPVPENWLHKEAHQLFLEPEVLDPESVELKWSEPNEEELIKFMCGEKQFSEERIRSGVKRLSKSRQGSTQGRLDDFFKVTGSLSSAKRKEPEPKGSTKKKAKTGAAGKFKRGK
#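 Nuclease activity of 10 nM FEN1 was measured after 15 min of room-temperature exposure to titrated compounds, by adding 50 nM flap substrate and reading plates at 0 and 15 min.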
# PI5P4K alpha inh: inhibitors of human PI5P4K alpha; P48426; PI5P4Kalpha enzyme, ADP-Glo luminescence, 60 min; hits give low values; max response, %; 330,000 tested, 1.2% active; AID 652105; active = max response of -50% or lower; inconclusive = between -30% and -50%; inactive = -30% or higher; also: value at the top dose of about 77 µM; % is scaled to controls: 0 for no effect and ±100 for the full control effect
#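 Luminescence from ADP-Glo served as readout of PI5P4Kalpha activity in a qHTS format. Reaction: enzyme, substrate, compound, ATP at 5 microM final, 60 min at RT.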
# TCR act: T cell receptor activation | primary human leukocytes, anti-CD3, IL-2 HTRF, 48 h | Potency, µM (doses to about 9.22 µM), inactives show top-dose activation of IL-2 secretion, most hits filed as activators | 330,000 tested, under 10 active | AID 504894; also: % of control where 0% means no effect
#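 Primary human leukocytes receive a-CD3 beads and test compound and are incubated 48 hr. Secreted IL-2 is then assayed by HTRF, measuring 665nm acceptor emission after 320nm excitation of the europium donor.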
# PLK1 PBD inh: PLK1 (human) polo-box domain binding inhibition; 360,000 tested, 2.8% active; Potency, µM, for inactives: max response, negative = inhibition, actives largely listed as inhibitors; Plk1 PBD binding of FITC phosphopeptide, fluorescence polarization; also: potency is read from the fitted curve at half-maximal effect; series mostly up to about 57 µM; % is scaled to controls: 0 for no effect and ±100 for the full control effect; nearly all actives have a fitted effect of over 65% in size
# USP1-UAF1 confirm: blocks human USP1/UAF1 cleavage of Ub-Rhodamine | shares compounds with VDR inh | Potency, µM (top dose mostly 56.8 µM), for the others: at the top dose activity change, negative = inhibition, hits mostly inhibitors | AID 540327 | Ub-Rhodamine cleavage, fluorescence kinetic read | 50 tested, 50% active
# VDR inh confirm: inhibits human vitamin D receptor, primary hit validation; 840 tested, 89% active; shares compounds with VDR inh; Potency, µM, actives largely listed as inhibitors; AID 602199; VDR-coactivator inhibition assay, qHTS confirmation; also: potency is read from the fitted curve at half-maximal effect
# VDR FP: blocks human VDR-coactivator binding in fluorescein assay; shares compounds with VDR inh; VDR-coactivator binding, fluorescein fluorescence polarization; Potency, µM (top dose mostly 57.1 µM), for the others: at the top dose activity change, negative = inhibition, hits mostly inhibitors; 840 tested, 48% active; also: potency is read from the fitted curve at half-maximal effect
# VDR bla: VDR (human) inhibition, cell-based beta-lactamase validation | shares compounds with VDR inh | Potency, µM (titrated, usually from 46.1 µM), for the others: at the highest dose activity change, negative = inhibition, usual class: inhibitors | 840 tested, 23% active | VDR beta-lactamase reporter cells, FRET ratio; cells co-treated with VDR agonist LG190178 | AID 602202; also: potency is read from the fitted curve at half-maximal effect; % is scaled to controls: 0 for no effect and ±100 for the full control effect
# VDR cytotox: counter-screen for vitamin D receptor inhibitors: cytotoxicity; Potency, µM (doses to about 48.3 µM), for inactives: at the highest dose activity change, negative = cytotoxicity, usual class: cytotoxic; cytotoxicity counter-screen, cell viability, qHTS; shares compounds with VDR inh; 840 tested, 18% active;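 also: potency is read from the fitted curve at half-maximal effect; plate controls were DMSO for no effect and high-concentration cycloheximide for full effect; nearly all actives have a fitted effect of over 75% in size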
# * = called active by the depositor; ? = inconclusive; . = no result given; ! = repeats disagree; [ ] = remark or other dose. Unless noted, calls follow the shape of the dose curve; as a rule, active = well fitted curve in the direction sought with a large enough effect; inconclusive = small, poorly fitted or top-dose-only effect, or another doubt; inactive = no such curve, though single readings can be large; an effect the other way counts as inactive or inconclusive.
SMILES,WRN inhibitor,VDR inh,FEN1 inhibitor,PI5P4K alpha inh,TCR act,PLK1 PBD inh,VDR inh confirm,VDR FP,VDR bla,VDR cytotox,others
COc1cc(/C=C2\C(=O)N(CCC#N)N=C2C)c(Br)cc1OC(C)C,-11.4%[11.6 µM],?,-24.6%,.,-1.2%[46.1 µM],1.68µM*,8.44*,?,19.1%,17.8%,
O=C(/C=C/c1ccccc1)c1ccccc1,-16.9%[57.1 µM],17.8µM*,-12.5%,-2.8,-2.2%,-10.6%,15.8*,11.2µM*,25.9µM*,?,
CC(C)C(NC(=O)C(CC(=O)O)NC(=O)C(CCCCN)NC(=O)C(N)CCCN=C(N)N)C(=O)NC(Cc1ccc(O)cc1)C(=O)O (stereo unspecified),.,-4.7%,.,.,.,.,.,.,.,.,
CCCCOC(=O)NS(=O)(=O)c1sc(CC(C)C)cc1-c1ccc(Cn2c(CC)nc3c(C)cc(C)nc32)cc1,.,-2.8%,?,.,.,.,.,.,.,.,USP1-UAF1 confirm=?
O=S(=O)(/N=C(/Sc1ccccc1)c1ccccc1)c1ccccc1,-34.9%,79.4µM*,0.1%,-0.5,-23.6%,1.89µM*,8.44*,?,15.4%,-7.7%,
O=C1Nc2ccc(Br)cc2C1=Nc1cccnc1,-12.3%,25.1µM*,-3.9%,-10.5,-43.4%,?,9.47*,-18.9%,16.9%,?,
CC1=NNC(=O)/C1=C\c1cn(-c2ccccc2)nc1-c1ccc(Cl)cc1,-10.8%,12.6µM*,-9.1%,-1.5,3.5%,5.32µM*,?,11.2µM*,?,20.6µM*,
CC(C)c1ccc(/C=c2\sc3nc(-c4ccncc4)nn3c2=O)cc1,-16.3%,22.4µM*,-9.9%,-2.2,-5.9%,-30.0%,2.67*,?,-6.9%,17.7%,
CCOC(=O)c1c(C)n(-c2ccc(C)cc2)c2ccc(O)c(CN(C)C)c12,7.2%,2.7%,7.7%,-0.5,-4.2%,-4.9%,.,.,.,.,
S=C(NNc1ccnc2cc(Cl)ccc12)Nc1ccccc1Cl,-33.2%,?,-5.1%,-29.6,2.1%[46.1 µM],15µM*,12.6*,10µM*,?,?,
COc1ccc(C(=O)/C=C/C(=O)N(CC(=O)NC2CCCCC2)Cc2ccc(F)cc2)c(O)c1,-0.1%,79.4µM*,-3.6%,-2.0,.,4.23µM*,10.6*,4.47µM*,13µM*,9.2µM*,
Cc1cc(C)c(S(=O)(=O)Nc2cc(SCC(=O)O)c(O)c3ccccc23)cc1C,22.4µM*,22.4µM*,-34.6%,-59.5*,2.0%[46.1 µM],1.5µM*,5.32*,11.2µM*,0.2%,?,
O=C1C(Cl)=C(NS(=O)(=O)c2ccc([N+](=O)[O-])cc2)C(=O)c2ccccc21,79.4µM*,22.4µM*,-10.8%,101.9,4.3%,?,5.97*,?,?,?,
CCc1ccccc1NC(=O)Cn1c(=O)ccc2cc(S(=O)(=O)N3CCC(C)CC3)ccc21,.,2.4%,14.8%,.,.,.,.,.,.,.,
Nc1ccc(Nc2ccccc2)c(S(=O)(=O)O)c1,?,9.4%,-0.5%,-25.4,-4.0%,-28.4%,.,.,.,.,
Cc1ccnc2ccc(F)cc12,.,.,-10.4%,.,.,.,.,.,.,.,
CCCCCCCCN1[C@@H](CC(C)=O)c2ccc(/C=C/C(C)=O)cc2S1(=O)=O,.,.,0.8%,.,.,.,.,.,.,.,
CO/N=C\C(=N\Nc1ccc(OC)cc1)C(=O)c1ccccc1,-2.0%,10.0%,-17.5%,9.8,3.1%,4.5%,.,.,.,.,
CC1(C)CCC2=C(O1)c1ccccc1C(=O)C2=O,.,8.91µM*,?,.,.,.,14.1*,11.2µM*,?,23.8µM*!,USP1-UAF1 confirm=8.35µM*
COc1cc2c(cc1OC)-c1cc3nc4ccccc4nc3n1C(C)(C)C2,.,7.08µM*,.,.,.,.,20*,?,?,-8.2%,USP1-UAF1 confirm=46.9µM*
CS(=O)(=O)N1CCC(N2CCN(Cc3ccccc3)C(=O)C2=O)CC1,.,-5.9%,-0.1%,.,.,.,.,.,.,.,
CSc1nc2c(c(=O)[nH]c(=O)n2C)n1Cc1ccccc1Cl,-2.9%,-14.0%,-0.4%,-8.5,4.5%,-14.0%,.,.,.,.,
CC(C)CCNC(=O)c1cccc(S(=O)(=O)N2CCc3ccccc32)c1,-2.5%,12.6%,-15.5%,1.8,3.8%,-2.4%,.,.,.,.,
O=C(Nc1cccc2cccnc12)c1c(Cl)cc(Cl)cc1Cl,.,2.9%,-8.0%,.,.,.,.,.,.,.,
O=C(Oc1ccc(Br)cc1C(=O)/C=C/c1ccccc1F)c1ccco1,-13.2%,44.7µM*,6.0%,4.7,3.4%,-16.0%,?,7.08µM*,-8.6%,?,
SMILES,WRN inhibitor,VDR inh,FEN1 inhibitor,PI5P4K alpha inh,TCR act,PLK1 PBD inh,VDR inh confirm,VDR FP,VDR bla,VDR cytotox,others
CCOc1cc(/C=C2\COc3ccccc3C2=O)cc(Br)c1OCC(=O)N(C)C,-26.3%,20µM*,-26.4%,-2.9,0.0%,-25.5%,5.97*,?,?,18.4µM*,
Cc1cccc(OCc2ccc(-c3nc(C#N)c(NCc4cccnc4)o3)o2)c1,.,6.6%,-22.1%,.,.,.,.,.,.,.,
c1ccc(-c2nn3c(Cn4cnc5ccccc54)nnc3s2)cc1,1.0%,?,3.0%,.,-5.1%,7.52µM*,20*,7.08µM*,-20.7%,-19.3%,
COc1cc(C(Nc2ccccn2)c2ccc3ccc(C)nc3c2O)cc(OC)c1O (stereo unspecified),31.6µM*,17.8µM*,-19.6%,-58.4*,-2.9%,2.38µM*,7.52*,5.01µM*,?,?,
Nc1nc(N)c2cc(Sc3ccc(Cl)cc3)ccc2n1,4.3%,.,.,-15.2,.,-5.0%,.,.,.,.,
CCOC(=O)c1cnc2cc(-c3ccc(OCC)cc3)nn2c1-c1ccccc1,.,7.8%,1.2%,.,.,.,.,.,.,.,
CCCN1CNc2c(c(=O)[nH]c(=S)n2CCCc2ccccc2)C1,.,?,8.7%,.,.,.,.,.,.,.,
CN(C)c1ccc(C=C2C(=O)OC(C)(C)OC2=O)cc1,-10.9%,-7.7%,9.6%,8.1,4.1%,?,.,.,.,.,
Cc1ccc2nc(NC(=O)CSc3nccn3Cc3ccc(F)cc3)sc2c1,.,8.8%,-10.7%,.,.,.,.,.,.,.,
